Test results from PubChem BioAssay (NCATS).
Inconclusive results are not listed. A call without a number means that no potency is given here. Calls of active or inactive are those of the source. Calls follow the shape of the dose curve; as a rule, active = well fitted inhibition curve with a large enough effect; inconclusive = small, poorly fitted or top-dose-only effect; inactive = no such curve, though single readings can be large or run the other way.

Biological target: Rap guanine nucleotide exchange factor 4 (Homo sapiens) (UniProt Q8WZA2)
Assay: Confirmatory qHTS for antagonist of cAMP-regulated guanine nucleotide exchange factor 4 (EPAC2) (AID 1645885); also: nearly all actives have a fitted effect of over 25% in size
Details: EPAC2 Rap1B-BODIPY-GDP exchange fluorescence, biochemical; series mostly up to 114 µM
Potency is read from the fitted curve at half-maximal effect.

Chain of Rap guanine nucleotide exchange factor 4 (Homo sapiens) (Q8WZA2 whole entry, looked up): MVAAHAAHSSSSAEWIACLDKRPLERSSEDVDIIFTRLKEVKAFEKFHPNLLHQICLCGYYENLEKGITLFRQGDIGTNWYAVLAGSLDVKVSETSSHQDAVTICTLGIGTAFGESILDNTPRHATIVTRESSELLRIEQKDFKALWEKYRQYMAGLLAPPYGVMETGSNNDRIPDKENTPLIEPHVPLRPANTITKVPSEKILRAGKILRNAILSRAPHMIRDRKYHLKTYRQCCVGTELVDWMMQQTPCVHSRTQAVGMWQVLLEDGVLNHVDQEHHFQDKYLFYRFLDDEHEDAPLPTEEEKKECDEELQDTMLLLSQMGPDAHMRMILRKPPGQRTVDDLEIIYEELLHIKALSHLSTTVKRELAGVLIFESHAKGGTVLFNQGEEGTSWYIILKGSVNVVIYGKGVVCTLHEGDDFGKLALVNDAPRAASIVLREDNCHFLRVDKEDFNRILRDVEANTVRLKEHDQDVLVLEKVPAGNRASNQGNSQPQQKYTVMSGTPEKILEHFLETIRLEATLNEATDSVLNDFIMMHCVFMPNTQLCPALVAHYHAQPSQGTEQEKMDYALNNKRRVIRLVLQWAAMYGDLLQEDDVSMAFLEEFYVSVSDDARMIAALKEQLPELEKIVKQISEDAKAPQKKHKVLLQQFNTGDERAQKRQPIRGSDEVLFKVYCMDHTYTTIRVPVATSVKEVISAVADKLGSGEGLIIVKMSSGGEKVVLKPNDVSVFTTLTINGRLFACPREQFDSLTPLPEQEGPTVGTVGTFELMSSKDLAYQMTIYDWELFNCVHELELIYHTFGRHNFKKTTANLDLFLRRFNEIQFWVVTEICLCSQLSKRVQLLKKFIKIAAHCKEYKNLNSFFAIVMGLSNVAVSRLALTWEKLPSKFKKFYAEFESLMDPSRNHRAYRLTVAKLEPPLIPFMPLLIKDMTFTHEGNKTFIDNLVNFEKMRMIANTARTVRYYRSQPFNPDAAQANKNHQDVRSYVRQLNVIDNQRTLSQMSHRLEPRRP

Structure (SMILES) | Potency
COC(=O)c1c(OC)cc2c(c1C)Oc1c(Cl)c(OC(C)=O)c(Cl)c(C)c1C(=O)O2 | 11.1 µM (active)
CC(=O)Oc1ccc2c(c1)CCC1C2CC[C@]2(C)C(OC(C)=O)CCC12 (stereo partly specified) | inactive
COc1ccc2c(c1)OCc1c-2oc2cc(OC)ccc12 | inactive
O=c1cc(-c2ccc(O)c(O)c2)oc2cc(OC3OC(CO)C(O)C(O)C3O)cc(O)c12 (stereo unspecified) | inactive
Cc1ccccc1-c1ccc2ncnc(N(C)Cc3ccco3)c2c1 | 31.2 µM (active)
CC1=CC2C(CC1=O)C(C)=CCC2C(C)C (stereo unspecified) | 39.3 µM (active)
CC(=O)Oc1ccc2c(c1C(C)C)CCC1C(C)(C)CCC[C@@]21C (stereo partly specified) | inactive
COc1cc(C/C=C/c2ccccc2)c(OC)cc1O | inactive
COC(=O)c1c(OC)cc2c(c1C)Oc1c(Cl)c(O)c(Cl)c(C)c1C(=O)O2 | 8.79 µM (active)
COc1cccc(-c2cncnc2NCc2ccc(OC)cc2OC)c1 | 44.1 µM (active)
CC1(C)[C@@H](O)CC[C@]2(C)C3C(=O)C=C4C5C[C@@](C)(C(=O)O)CC[C@]5(C)CC[C@@]4(C)[C@]3(C)CC[C@@H]12 (stereo partly specified) | 5.55 µM (active)
COc1cc(-c2coc3cc(OCc4ccccc4)c(OC)c(O)c3c2=O)cc(O)c1OC | inactive
CC(=O)OC1CC2C(C)(C)CCC(=O)[C@@]2(C)C2CC[C@@]3(C)C(c4ccoc4)OC(=O)C4OC43[C@]12C (stereo partly specified) | inactive
CC(=O)OC1CCC23CC1(C)CCC2C(C)(C)CC3OC(C)=O (stereo unspecified) | 39.3 µM (active)
O=C(c1cccc(F)c1)N1CCC[C@@]2(CCN(C(c3ccccc3)c3ccccc3)C2)C1 | inactive
COc1ccc2c(c1)[C@@]1(C)CCC[C@](C)(CO)C1CC2 (stereo partly specified) | 39.3 µM (active)

Structure (SMILES) | Potency
O=C(O)c1cc(O)c2c(c1)C(=O)c1cc(O)cc(O)c1C2=O | inactive
COc1ccc(-c2nc3cnc(Nc4cccc(OC)c4)nc3n(CCC#N)c2=O)cc1 | inactive
O=c1c(-c2ccccc2)coc2cc(O)cc(O)c12 | inactive
COc1cccc(-c2nc(Nc3ccncc3)c3ccccc3n2)c1 | inactive
N[C@H](C(=O)O)C(O)C(O)C(O)CO (stereo partly specified) | inactive
NCC1OC(n2cnc3c(=O)[nH]c(N)nc32)C(O)C1O (stereo unspecified) | inactive
CC1(C)C(O)CC[C@]2(C)C1CC[C@@]1(C)C2C(=O)C=C2[C@@H]3C[C@@](C)(C(=O)O)CC[C@@]3(C)CCC21C (stereo partly specified) | 4.94 µM (active)
O=c1c(O)c(-c2ccc(O)c(O)c2)oc2c(OC3OC(CO)C(O)C(O)C3O)c(O)cc(O)c12 (stereo unspecified) | inactive
CC1(C)C=CC(=O)[C@]2(C)C1CC(=O)[C@]1(C)C2CC[C@@]2(C)C(c3ccoc3)OC(=O)C3OC321 (stereo partly specified) | inactive
COc1c(-c2ccc(O)c(O)c2)oc2cc(O)cc(O)c2c1=O | inactive
O=C1CC[C@@]23/C=C/C(=O)NCCCCNCCCNC(=O)/C=C/c4ccc(c2c4)OC3C1 (stereo partly specified) | inactive
COc1ccc2c(c1)OC/C(=C/c1ccc(O)c(O)c1)C2=O | inactive
Nc1nc2n[nH]nc2c(=O)[nH]1 | inactive
CN(Cc1ccco1)c1nc(-c2cccc(C#N)c2)nc2ccccc12 | inactive
COc1ccc(C(=O)O)c(O)c1OC | inactive
